Assay results taken from the supplement of paper PMC4206461.
Unmarked numbers belong to inactive results.

The compounds below were run on Pseudomonas aeruginosa PA14 dppA1-A5 penta mutant + pBBR5.DppA1 (PA14_58350) (assay: respiration area under curve with compound as sole nitrogen source, 24 h (OmniLog AUC (arbitrary units)); higher = more respiration / better utilisation as nitrogen source).
Method: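 Biolog Phenotype MicroArray plates PM6-PM8: each di/tripeptide is the sole nitrogen source. Tetrazolium reduction was read in the OmniLog for 24 h at 37°C and summarised as area under the respiration curve (arbitrary units). Values below 2000 count as no respiration. Strain is the SBP penta mutant complemented with DppA1 on a plasmid under its native promoter. Lys/His/Cys peptides are excluded.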

Row | SMILES | respiration area under curve
1 | CC(C)C[C@@H](NC(=O)CNC(=O)CN)C(=O)O (plate: PM8) | 232
2 | CC(C)C[C@H](NC(=O)CNC(=O)CN)C(=O)O (plate: PM8) | 3880 (active)
